# Source: PubChem BioAssay
# Active and inactive are the calls of the source.
# Columns and labels:
# [1] = A549 cell viability effects, profiling panel, calcein-AM fluorescence, 48 h, basal (AID 1162); settings: higher = more signal
# [2] = adipocyte viability effects, profiling panel, cell-based, 3T3-L1 adipocytes, calcein-AM fluorescence, 48 h, basal (AID 1163); settings: 3T3-L1 adipocytes viability, higher = more signal
# [3] = HepG2 cell viability effects, profiling panel, calcein-AM fluorescence, 48 h, basal (AID 1164); settings: higher = more signal
# [4] = MM1S cell viability effects, profiling panel, calcein-AM fluorescence, 48 h, basal (AID 1165); settings: higher = more signal;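 also: viability of MM1S multiple myeloma cells under basal unstimulated conditions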
# [5] = basal RPMI8226 viability, no added stimulus, profiling panel, cell-based, calcein-AM fluorescence, 48 h, PK04 Diversity Set (AID 1166); settings: RPMI8226 myeloma viability, higher = more signal;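 also: cells grown under basal conditions without added stimulus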
# [6] = basal HepG2 mitochondrial membrane potential changes, profiling panel, cell-based, JC-1 fluorescence, 24 h, 100 nL compound (AID 1167); settings: higher = more signal
# [7] = basal 3T3-L1 adipocyte mitochondrial potential changes, profiling panel, cell-based, JC-1 fluorescence, 3T3-L1 adipocytes, 24 h, 100 nL compound (AID 1168); settings: JC-1 mitochondrial fluorescence, higher = more signal, called active from +8 up or from −8 down
# [8] = basal RPMI8226 mitochondrial membrane potential changes, profiling panel, cell-based, JC-1 fluorescence, 24 h, 100 nL compound (AID 1169); settings: RPMI8226 myeloma, JC-1 mitochondrial potential fluorescence, higher = more signal
# [9] = basal MM1S mitochondrial membrane potential changes, profiling panel, cell-based, JC-1 fluorescence, 24 h, 100 nL compound (AID 1170); settings: higher = more signal
# [10] = A549 lung cancer cell viability effects, profiling panel, resazurin fluorescence, 24 h, PK04 Diversity Set (AID 1171); settings: higher = more signal, called active from +8 up or from −8 down
# Also: test concentration not given here.
SMILES,z-score [1],z-score [2],z-score [3],z-score [4],z-score [5],z-score [6],z-score [7],z-score [8],z-score [9],z-score [10]
[N-]=[N+]=NCc1ccccc1C[C@]1(C(N)=O)COC(c2ccc(OCCCO)cc2)=N1,0.446,0.431,1.28,-0.761,0.0881,-0.234,1.16 (inactive),-0.425,1.07,-1.1 (inactive)
CC1CC/C=C\[C@H]2OC34C=CCN(C(C)(C)C)C(=O)[C@H]3N(C(C)CO)C(=O)[C@@H]4C2C(=O)O1 (stereo not given in full),0.593,-0.691,0.292,0.771,-0.192,-0.0168,-0.43 (inactive),-0.164,-0.726,-0.388 (inactive)
CC(C)C(=C=CC[C@H](O)c1ccc(OCCO)cc1)CCO,0.421,0.799,0.101,-3.35,-2.14,-1.55,-0.722 (inactive),-0.881,-0.0147,1.05 (inactive)
CC(C)C[C@@H]1NC(=O)[C@H](C(C)C)NC(=O)[C@@]23C(=O)N[C@@H](Cc4ccccc4)C2[C@H](C)[C@@]2(C)O[C@H]2C3/C=C/CC/C=C/CNC1=O (stereo not given in full),-0.642,1.39,-0.504,-0.359,-0.789,-0.0491,-0.321 (inactive),0.0651,1.72,0.612 (inactive)
CCOC(=O)C[C@H]1[C@H](OC(=O)c2ccc(-c3ccccc3)cc2)[C@@H](NC(=O)Cc2ccc(OC)cc2)c2cc(OCCCO)ccc2N1C(=O)c1ccccc1,-0.137,0.533,-0.42,0.57,-0.432,1.37,-1.03 (inactive),0.0293,-0.102,-0.657 (inactive)
C=CCC(OC(C)=O)[C@@H]1[C@@H](N(Cc2cc3ccccc3o2)C(=O)c2cccc3ccccc23)c2cc(OCCCO)ccc2N1C(=O)c1ccc(-c2ccccc2)cc1 (stereo not given in full),0.067,0.509,0.168,0.612,-2.25,3.47,0.0822 (inactive),-0.448,0.955,-0.808 (inactive)
C=CCOC(=O)[C@H]1[C@@H]2C(=O)O[C@@H](c3ccccc3)[C@@H](c3ccccc3)N2[C@@H](c2ccc(OCCOC(=O)[C@H]3C[C@H]4C(=O)N[C@@H](CCCCNC(C)=O)C(=O)N4[C@H]3c3ccc(O)cc3)cc2)[C@]12C(=O)Nc1ccc(I)cc12,-0.143,-0.0346,-0.251,-2.94,-2.69,1.46,0.585 (inactive),-0.538,-1.44,0.974 (inactive)
